Tests used:
Test in all cases: log2 ratio of Biotin-Ahx-Ub-VS probe labelling (fragment/DMSO); higher = less target engagement (more negative = stronger competition), active = hit call of the paper (q ≤ 0.05, log2 ratio ≤ -1)
Settings in all cases: compound concentration: 200 uM; treatment time: 3 h
USP42 = target: T1, USP42 (UniProt Q9H9J4)
T1 sequence (whole entry): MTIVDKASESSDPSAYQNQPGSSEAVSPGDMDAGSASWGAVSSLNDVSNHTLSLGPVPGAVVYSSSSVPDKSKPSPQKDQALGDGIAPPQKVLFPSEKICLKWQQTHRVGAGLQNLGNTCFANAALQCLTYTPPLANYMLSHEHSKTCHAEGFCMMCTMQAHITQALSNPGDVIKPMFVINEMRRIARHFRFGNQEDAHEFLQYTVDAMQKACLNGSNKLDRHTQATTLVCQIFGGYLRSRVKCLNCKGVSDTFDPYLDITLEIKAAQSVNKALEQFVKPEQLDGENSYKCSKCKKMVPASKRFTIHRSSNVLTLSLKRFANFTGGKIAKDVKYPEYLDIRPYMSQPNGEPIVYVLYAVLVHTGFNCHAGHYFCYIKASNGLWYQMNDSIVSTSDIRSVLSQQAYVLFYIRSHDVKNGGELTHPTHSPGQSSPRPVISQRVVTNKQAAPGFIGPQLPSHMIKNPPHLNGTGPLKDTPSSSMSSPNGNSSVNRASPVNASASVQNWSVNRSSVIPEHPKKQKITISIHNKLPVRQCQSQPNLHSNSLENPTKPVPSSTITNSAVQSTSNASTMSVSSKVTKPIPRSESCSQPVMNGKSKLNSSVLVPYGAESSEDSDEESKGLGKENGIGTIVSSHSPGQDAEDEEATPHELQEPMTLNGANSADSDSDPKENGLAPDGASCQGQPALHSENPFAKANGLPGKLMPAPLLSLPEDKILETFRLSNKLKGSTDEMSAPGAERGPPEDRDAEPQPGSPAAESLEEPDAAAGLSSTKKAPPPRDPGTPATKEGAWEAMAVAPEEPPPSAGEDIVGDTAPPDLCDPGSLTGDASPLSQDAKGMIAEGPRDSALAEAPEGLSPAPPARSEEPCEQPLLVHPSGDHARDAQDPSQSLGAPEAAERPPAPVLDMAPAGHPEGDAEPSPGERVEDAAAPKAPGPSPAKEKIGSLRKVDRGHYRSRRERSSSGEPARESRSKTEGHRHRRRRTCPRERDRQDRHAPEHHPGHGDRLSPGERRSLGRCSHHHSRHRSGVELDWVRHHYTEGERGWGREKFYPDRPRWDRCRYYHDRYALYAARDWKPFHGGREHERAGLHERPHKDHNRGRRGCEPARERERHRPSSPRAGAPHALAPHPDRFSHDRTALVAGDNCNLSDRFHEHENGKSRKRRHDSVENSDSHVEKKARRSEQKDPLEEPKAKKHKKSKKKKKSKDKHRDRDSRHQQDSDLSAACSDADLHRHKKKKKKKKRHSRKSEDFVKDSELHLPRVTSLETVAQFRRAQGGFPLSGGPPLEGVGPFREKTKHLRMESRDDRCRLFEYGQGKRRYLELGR
Outline: (§1)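 Using Biotin-Ahx-Ub-VS at 0.5 µM final for 1 h, DUBs were labelled in HEK293T lysate (495 µg per sample) that had first been treated in triplicate with fragment at 200 µM or vehicle for 3 h. NeutrAvidin enrichment, LysC and trypsin digestion and diaPASEF LC-MS/MS followed. Spectronaut label-free quantities were global-median-normalised. Values are average log2 fragment/vehicle ratios by unpaired t-test, using proteins with ≥2 unique peptides.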

USP46 = USP46 (UniProt P62068)
Chain of USP46 (P62068 whole entry): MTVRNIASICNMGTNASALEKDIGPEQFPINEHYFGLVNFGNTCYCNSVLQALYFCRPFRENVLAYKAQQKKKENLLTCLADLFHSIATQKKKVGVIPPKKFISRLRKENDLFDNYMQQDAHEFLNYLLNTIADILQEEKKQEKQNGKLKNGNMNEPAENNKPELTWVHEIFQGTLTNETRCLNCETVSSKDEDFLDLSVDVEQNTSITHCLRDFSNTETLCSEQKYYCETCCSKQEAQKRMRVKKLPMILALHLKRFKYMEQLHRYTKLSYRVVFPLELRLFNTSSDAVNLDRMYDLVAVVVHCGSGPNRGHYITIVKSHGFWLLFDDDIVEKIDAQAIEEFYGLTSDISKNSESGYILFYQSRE
Outline: as §1

USP47 = target: T2, USP47 (UniProt Q96K76)
T2 sequence (whole entry): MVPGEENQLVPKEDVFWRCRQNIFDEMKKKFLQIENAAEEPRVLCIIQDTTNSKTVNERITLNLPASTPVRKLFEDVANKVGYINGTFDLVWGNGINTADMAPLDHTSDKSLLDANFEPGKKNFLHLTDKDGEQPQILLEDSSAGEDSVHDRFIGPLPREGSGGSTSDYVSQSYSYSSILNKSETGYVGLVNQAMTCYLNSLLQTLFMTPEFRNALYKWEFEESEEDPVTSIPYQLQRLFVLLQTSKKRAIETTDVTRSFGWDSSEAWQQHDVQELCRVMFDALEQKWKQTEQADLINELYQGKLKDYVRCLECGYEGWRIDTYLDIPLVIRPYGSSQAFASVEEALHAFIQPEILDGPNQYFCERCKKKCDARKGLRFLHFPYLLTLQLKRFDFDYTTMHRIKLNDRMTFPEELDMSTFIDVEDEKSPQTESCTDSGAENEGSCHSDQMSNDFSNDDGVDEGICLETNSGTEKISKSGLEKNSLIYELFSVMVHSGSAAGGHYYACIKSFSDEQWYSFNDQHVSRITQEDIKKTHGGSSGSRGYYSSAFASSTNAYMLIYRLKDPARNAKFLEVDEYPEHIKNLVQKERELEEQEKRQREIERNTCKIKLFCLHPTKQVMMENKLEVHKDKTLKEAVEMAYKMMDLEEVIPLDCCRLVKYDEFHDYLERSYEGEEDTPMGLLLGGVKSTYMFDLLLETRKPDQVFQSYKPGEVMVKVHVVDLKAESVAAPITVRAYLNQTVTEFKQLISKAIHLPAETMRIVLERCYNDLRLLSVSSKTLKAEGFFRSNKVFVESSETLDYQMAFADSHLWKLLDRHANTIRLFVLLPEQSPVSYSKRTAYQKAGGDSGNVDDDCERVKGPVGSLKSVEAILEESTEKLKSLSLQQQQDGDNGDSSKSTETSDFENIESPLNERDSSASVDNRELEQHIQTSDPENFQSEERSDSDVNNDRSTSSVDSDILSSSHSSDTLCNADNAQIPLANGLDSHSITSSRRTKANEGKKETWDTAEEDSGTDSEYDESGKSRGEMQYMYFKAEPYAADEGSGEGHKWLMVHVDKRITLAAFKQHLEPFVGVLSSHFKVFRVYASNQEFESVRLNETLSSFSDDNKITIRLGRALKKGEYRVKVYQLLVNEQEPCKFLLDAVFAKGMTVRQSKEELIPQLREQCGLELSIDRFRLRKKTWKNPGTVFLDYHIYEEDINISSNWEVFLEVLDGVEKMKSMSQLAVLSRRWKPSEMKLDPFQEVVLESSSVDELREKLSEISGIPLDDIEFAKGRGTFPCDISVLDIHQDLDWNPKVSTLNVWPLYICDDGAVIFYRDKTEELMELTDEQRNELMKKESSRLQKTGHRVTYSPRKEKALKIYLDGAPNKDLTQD
Outline: as §1

USP48 = target: T3, USP48 (UniProt Q86UV5)
T3 sequence (whole entry): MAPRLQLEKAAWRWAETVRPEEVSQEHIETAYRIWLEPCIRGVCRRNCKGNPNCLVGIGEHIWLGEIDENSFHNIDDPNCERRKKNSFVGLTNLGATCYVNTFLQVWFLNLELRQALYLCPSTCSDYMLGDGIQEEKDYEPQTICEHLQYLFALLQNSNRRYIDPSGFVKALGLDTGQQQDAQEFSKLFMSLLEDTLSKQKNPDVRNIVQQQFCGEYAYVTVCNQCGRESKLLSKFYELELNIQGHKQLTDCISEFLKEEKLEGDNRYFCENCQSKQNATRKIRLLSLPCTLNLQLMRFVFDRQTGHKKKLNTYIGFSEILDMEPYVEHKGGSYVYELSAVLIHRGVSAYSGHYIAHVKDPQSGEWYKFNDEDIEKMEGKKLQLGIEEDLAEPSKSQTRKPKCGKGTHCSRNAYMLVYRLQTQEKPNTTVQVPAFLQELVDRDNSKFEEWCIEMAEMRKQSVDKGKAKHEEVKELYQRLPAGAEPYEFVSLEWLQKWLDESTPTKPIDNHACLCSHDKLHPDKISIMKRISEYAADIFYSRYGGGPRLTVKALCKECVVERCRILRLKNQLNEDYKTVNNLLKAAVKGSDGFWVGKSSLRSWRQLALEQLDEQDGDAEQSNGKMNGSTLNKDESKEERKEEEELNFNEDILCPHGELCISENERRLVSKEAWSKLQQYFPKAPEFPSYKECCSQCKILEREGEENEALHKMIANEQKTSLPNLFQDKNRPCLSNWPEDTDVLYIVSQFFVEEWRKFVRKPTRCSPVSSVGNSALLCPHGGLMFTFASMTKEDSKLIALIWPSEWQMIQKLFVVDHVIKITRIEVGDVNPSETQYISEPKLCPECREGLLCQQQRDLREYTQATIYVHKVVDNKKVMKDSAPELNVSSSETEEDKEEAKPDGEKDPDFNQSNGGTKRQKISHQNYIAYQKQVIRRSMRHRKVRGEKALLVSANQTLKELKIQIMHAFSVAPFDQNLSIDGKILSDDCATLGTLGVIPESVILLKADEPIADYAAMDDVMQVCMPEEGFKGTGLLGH
Outline: as §1

USP5 = target: T4, USP5 (UniProt P45974)
T4 sequence (whole entry): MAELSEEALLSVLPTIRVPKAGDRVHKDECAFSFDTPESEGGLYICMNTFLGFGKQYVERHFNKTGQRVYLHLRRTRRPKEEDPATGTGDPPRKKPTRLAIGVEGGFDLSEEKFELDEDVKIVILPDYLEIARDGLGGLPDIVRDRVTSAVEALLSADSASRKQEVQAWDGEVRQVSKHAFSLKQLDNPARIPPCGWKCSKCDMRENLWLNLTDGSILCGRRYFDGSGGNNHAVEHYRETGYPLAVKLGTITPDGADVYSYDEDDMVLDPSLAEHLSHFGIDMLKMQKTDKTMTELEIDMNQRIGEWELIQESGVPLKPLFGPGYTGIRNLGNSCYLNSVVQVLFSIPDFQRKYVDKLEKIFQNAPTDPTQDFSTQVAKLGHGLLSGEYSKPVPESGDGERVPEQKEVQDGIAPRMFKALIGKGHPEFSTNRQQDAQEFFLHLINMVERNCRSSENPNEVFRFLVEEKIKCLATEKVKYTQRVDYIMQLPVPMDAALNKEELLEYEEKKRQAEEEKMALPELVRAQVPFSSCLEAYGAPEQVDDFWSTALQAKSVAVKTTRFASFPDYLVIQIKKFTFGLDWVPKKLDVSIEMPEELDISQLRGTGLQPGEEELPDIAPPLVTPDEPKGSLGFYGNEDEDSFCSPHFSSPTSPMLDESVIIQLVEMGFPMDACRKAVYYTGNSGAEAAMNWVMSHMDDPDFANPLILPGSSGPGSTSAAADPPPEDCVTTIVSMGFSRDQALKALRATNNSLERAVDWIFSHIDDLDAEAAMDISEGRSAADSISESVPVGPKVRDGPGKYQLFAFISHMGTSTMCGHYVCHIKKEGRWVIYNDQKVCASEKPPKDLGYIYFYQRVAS
Outline: as §1

USP54 = USP54 (UniProt Q70EL1)
Outline: as §1

USP7 = USP7 (UniProt Q93009)
Chain of USP7 (Q93009 whole entry, looked up): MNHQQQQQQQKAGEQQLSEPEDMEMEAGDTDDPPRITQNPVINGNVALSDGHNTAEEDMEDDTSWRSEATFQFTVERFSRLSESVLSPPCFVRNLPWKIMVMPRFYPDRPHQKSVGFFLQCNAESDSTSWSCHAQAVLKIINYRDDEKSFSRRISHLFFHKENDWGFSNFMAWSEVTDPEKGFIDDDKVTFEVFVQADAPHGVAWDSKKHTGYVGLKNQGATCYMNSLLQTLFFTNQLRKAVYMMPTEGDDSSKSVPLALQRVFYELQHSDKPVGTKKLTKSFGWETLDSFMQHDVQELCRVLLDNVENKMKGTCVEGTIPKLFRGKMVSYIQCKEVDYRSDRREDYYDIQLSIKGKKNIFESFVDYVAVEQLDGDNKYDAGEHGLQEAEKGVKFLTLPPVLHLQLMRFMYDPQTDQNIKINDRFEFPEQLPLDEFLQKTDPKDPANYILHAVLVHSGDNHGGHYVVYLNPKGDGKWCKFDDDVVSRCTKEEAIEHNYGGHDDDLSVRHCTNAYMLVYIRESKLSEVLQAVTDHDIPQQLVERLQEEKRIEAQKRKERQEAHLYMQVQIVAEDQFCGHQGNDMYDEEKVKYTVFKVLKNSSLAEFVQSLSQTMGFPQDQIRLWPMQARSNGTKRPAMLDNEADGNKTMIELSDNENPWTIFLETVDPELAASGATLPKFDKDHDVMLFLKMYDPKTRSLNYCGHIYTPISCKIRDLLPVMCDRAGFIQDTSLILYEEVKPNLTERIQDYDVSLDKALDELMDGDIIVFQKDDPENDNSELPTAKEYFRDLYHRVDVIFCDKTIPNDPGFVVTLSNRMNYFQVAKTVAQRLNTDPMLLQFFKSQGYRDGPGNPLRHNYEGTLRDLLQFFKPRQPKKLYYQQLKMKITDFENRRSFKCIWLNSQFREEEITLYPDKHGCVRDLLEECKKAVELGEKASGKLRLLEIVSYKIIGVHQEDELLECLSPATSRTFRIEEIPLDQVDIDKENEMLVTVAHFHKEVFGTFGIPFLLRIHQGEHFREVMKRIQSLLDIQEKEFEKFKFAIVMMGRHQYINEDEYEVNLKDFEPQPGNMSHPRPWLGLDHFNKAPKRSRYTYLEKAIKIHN
Outline: as §1

USP8 = target: T5, USP8 (UniProt P40818)
T5 sequence (whole entry): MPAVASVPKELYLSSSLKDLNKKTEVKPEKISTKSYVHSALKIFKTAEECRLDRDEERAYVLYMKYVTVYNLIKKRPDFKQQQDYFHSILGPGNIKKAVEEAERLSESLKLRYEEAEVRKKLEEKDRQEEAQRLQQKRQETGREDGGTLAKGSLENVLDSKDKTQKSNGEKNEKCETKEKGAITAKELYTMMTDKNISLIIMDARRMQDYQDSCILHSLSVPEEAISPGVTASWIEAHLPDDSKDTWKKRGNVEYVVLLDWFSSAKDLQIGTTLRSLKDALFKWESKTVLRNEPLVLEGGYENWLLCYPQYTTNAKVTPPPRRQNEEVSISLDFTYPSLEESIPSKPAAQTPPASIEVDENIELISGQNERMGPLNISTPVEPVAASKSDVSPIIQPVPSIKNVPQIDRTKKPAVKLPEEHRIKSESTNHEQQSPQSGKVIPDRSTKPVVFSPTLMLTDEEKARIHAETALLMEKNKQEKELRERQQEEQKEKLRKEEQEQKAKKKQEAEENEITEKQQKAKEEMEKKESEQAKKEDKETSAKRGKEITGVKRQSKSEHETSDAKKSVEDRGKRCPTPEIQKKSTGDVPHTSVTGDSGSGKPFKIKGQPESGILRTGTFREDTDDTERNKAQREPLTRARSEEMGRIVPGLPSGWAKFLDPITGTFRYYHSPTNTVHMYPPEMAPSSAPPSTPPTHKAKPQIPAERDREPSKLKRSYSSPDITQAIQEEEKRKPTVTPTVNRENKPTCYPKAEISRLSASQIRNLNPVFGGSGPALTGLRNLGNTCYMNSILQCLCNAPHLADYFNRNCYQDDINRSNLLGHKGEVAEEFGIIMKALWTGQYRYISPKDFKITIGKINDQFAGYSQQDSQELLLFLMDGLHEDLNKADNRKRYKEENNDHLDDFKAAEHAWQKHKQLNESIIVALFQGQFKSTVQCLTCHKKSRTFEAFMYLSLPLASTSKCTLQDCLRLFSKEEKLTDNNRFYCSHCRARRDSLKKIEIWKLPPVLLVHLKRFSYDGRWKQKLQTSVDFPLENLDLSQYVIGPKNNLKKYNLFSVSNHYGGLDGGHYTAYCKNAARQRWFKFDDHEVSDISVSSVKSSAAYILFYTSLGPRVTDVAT
Outline: as §1

USP9X = USP9X (UniProt Q93008)
Chain of USP9X (Q93008 whole entry): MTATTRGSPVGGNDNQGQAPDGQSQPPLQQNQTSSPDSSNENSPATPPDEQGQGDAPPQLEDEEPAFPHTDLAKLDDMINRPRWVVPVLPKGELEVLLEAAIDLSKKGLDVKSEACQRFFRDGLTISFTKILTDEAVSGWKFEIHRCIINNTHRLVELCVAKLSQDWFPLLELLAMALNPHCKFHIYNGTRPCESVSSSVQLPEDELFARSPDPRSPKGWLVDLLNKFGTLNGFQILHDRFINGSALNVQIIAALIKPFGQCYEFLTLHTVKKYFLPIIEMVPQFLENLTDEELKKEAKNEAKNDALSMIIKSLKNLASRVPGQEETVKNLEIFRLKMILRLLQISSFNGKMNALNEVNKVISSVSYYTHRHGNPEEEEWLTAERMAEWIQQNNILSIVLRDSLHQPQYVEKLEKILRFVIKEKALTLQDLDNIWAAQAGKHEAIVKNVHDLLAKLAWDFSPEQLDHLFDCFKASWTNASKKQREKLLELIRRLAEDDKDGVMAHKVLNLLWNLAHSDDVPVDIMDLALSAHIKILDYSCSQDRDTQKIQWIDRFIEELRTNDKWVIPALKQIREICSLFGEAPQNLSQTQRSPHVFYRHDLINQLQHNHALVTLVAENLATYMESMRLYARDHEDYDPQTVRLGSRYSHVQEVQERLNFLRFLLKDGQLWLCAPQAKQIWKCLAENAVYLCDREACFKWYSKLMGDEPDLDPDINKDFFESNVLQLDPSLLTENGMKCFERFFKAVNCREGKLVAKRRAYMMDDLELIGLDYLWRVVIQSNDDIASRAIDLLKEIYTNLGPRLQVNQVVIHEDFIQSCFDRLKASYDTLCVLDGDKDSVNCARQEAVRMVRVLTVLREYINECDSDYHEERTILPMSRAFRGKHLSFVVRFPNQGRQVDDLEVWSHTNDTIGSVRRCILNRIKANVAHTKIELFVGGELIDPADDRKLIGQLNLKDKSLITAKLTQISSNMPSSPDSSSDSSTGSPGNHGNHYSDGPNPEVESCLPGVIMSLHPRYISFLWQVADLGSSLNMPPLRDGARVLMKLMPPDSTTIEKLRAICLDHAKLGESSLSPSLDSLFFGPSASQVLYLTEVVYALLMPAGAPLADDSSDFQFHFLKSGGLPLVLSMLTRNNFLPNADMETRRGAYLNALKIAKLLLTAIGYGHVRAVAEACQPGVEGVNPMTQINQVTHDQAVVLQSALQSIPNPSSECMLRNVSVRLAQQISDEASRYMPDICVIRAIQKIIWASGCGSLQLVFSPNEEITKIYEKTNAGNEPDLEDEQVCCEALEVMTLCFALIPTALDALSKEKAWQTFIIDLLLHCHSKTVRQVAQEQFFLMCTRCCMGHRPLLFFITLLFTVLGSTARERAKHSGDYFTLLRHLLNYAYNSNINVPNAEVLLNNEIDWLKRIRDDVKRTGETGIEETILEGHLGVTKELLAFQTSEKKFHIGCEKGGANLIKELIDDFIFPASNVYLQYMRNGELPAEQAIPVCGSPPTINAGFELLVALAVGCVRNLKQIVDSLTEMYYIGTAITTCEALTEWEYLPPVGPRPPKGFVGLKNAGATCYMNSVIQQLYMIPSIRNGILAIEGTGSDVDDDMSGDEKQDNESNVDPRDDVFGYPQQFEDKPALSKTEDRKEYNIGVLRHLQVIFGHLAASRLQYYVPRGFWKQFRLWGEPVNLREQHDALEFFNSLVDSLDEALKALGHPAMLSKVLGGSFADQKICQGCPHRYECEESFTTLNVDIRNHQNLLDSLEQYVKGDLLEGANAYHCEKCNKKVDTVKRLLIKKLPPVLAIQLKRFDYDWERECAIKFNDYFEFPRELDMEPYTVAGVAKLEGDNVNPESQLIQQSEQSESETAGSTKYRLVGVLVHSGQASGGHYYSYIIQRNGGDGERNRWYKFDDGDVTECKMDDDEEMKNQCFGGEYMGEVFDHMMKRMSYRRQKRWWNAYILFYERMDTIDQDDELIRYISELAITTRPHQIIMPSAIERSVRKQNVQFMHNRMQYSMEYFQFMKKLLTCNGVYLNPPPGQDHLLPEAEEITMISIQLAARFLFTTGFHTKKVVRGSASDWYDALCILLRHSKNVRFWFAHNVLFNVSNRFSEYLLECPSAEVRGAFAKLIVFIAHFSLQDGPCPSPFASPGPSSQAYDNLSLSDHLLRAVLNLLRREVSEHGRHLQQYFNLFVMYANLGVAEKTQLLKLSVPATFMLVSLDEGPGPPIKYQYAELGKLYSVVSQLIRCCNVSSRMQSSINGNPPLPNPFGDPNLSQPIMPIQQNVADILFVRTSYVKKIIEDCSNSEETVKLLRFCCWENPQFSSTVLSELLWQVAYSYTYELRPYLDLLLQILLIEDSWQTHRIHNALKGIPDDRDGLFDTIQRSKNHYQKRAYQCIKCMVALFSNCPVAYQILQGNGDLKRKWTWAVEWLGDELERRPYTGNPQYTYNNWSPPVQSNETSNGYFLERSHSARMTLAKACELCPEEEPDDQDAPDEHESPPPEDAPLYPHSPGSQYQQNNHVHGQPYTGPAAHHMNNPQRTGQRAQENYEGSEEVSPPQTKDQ
Outline: as §1

UniProt O00487 = target: UniProt O00487
Chain of UniProt O00487 (O00487 whole entry): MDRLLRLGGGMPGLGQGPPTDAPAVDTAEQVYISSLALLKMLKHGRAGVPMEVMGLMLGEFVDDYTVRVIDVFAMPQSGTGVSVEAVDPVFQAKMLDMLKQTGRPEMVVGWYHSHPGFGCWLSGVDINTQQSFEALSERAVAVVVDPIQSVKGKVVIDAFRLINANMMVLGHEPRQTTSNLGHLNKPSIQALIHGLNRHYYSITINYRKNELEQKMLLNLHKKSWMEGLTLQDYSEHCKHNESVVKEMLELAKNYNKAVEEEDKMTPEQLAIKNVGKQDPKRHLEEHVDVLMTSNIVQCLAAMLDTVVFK
Outline: as §1

Measured: log2 ratio of Biotin-Ahx-Ub-VS probe labelling

O=C(CCl)Nc1ccc(N2CCCC2=O)cc1
inactive: USP42 -0.131 | USP46 0.132 | USP47 0.214 | USP48 -0.192 | USP5 -0.0866 | USP54 0.313 | USP7 -0.0242 | USP8 0.198 | USP9X 0.00968 | UniProt O00487 -0.0936

CC(c1ccccc1)N(C)C(=O)CCl (stereo not given)
inactive: USP42 -0.0241 | USP46 -0.161 | USP47 0.0295 | USP48 -0.407 | USP5 0.359 | USP54 0.0889 | USP7 -0.735 | USP8 -0.0666 | USP9X -0.115 | UniProt O00487 -0.0533

COc1ccc(CN(C)C(=O)CCl)cc1
inactive: USP42 0.294 | USP46 -0.0887 | USP47 -0.0389 | USP48 -0.604 | USP5 0.404 | USP54 0.256 | USP7 -0.907 | USP8 -0.448 | USP9X -0.178 | UniProt O00487 -0.0169

Cc1cccc(NC(=O)[C@@H]2CCCN2C(=O)CCl)n1
inactive: USP42 0.315 | USP46 -0.247 | USP47 -0.448 | USP48 -0.474 | USP5 0.305 | USP54 0.236 | USP7 -0.502 | USP8 -0.358 | USP9X -0.337 | UniProt O00487 -0.177
